Measurements: PubChem BioAssay AID624255 (Broad Institute, 2012)
In all, about 77,000 compounds went through this assay and about 4,600 (6%) were called active. Roughly 1% stayed inconclusive and do not appear here.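 The calls were made as follows: active = mean inhibition above about 93%, with at least 55% of replicates each passing it (limit read from the data, passing the limit was not always enough); inconclusive = only one of those two conditions holds; inactive = neither condition holds.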 The list comes from a sample in which actives are over-represented; it also holds similar structures and randomly drawn compounds.

Test: T. cruzi intracellular proliferation inhibitors, primary screen, cell-based, beta-gal Tulahuen parasites, NIH3T3 host, luminescence (AID 624255)
Conditions: T. cruzi beta-gal in NIH3T3, GalScreen luminescence, 90 h; at 8.34 µM; stronger effect = higher value

| Structure (SMILES) | inhibition |
| --- | --- |
| CCNC(=O)Nc1ccc2c(c1)C(=O)N(C)[C@@H]1CC[C@H](CC(=O)NC3CCCCC3)O[C@H]1CO2 | 36% (inactive) |
| O=C(C[C@@H]1C[C@@H]2c3cc(NC(=O)c4ccc5c(c4)OCO5)ccc3O[C@@H]2[C@@H](CO)O1)NCc1ccc(Cl)cc1 | 97.9% (active) |
| CN1C(=O)c2cc(NS(=O)(=O)c3ccc(F)cc3)ccc2OC[C@@H]2O[C@@H](CC(=O)O)CC[C@H]21 | 20.4% (inactive) |
| CCCC#Cc1ccc([C@@H]2[C@@H](C#N)N(C(=O)C3CCC3)[C@H]2CO)cc1 | 92.4% (inactive) |
| C[C@H](CO)N1C[C@H](C)[C@H](CN(C)C(=O)CCC(F)(F)F)OCCCC[C@H](C)Oc2ccc(NS(C)(=O)=O)cc2C1=O | -3.61% (inactive) |
| C[C@@H]1CCCCO[C@H](CN(C)C(=O)Nc2cccc3ccccc23)[C@H](C)CN([C@H](C)CO)C(=O)c2cc(NS(=O)(=O)c3cccs3)ccc2O1 | 115% (active) |
| COCC#Cc1ccc([C@@H]2[C@@H](CO)N3CCCCN(C(=O)NC4CCCC4)C[C@H]23)cc1 | 69.2% (inactive) |
| C/C=C/c1ccc([C@H]2[C@@H](CO)N[C@@H]2CN(CC)C(=O)CN2CCOCC2)cc1 | -25.4% (inactive) |
| CC=Cc1ccc2n(c1=O)C[C@H]1[C@H](CO)[C@@H](C(=O)NC3CCCC3)N(Cc3ccncc3)[C@@H]21 (mixture of isomers) | -33.3% (inactive) |
| COc1ccc(C#Cc2cnc3c(c2)C(=O)N([C@@H](C)CO)C[C@H](C)[C@@H](CN(C)C(C)=O)O3)cc1 | 110% (active) |
| COc1ccc(S(=O)(=O)N2CCCCN3[C@H](C2)[C@H](c2ccc(C4=CCCC4)cc2)[C@@H]3CO)cc1 | 7.54% (inactive) |
| CO[C@@H]1CN(C)C(=O)c2cc(NC(=O)NC(C)C)ccc2OC[C@@H](C)N(CC2CC2)C[C@@H]1C | -28.4% (inactive) |
| N#C[C@@H]1[C@@H](c2ccc(C3=CCCC3)cc2)[C@@H](CO)N1C(=O)C1CCCC1 | 34.1% (inactive) |
| CCS(=O)(=O)N1CCCCN2[C@@H](CO)[C@@H](c3ccc(-c4ccccc4)cc3)[C@@H]2C1 | 93.7% (active) |
| CCNC(=O)[C@H]1[C@H](CO)[C@H]2Cn3c(cccc3=O)[C@H]2N1C(=O)C1CCCC1 | -9.09% (inactive) |
| CC(=O)N1CC[C@@H]2[C@@H](CO)N(C)c3ccc(-c4ccc(C#N)cc4)cc3[C@@H]21 | 52.3% (inactive) |
| CN1c2ccc(C3=CCCCC3)cc2[C@H]2[C@H](CCN2S(=O)(=O)c2ccccc2)[C@@H]1CO | 86.7% (inactive) |
| C[C@@H]1CN([C@@H](C)CO)C(=O)Cc2cc(NS(=O)(=O)c3ccc(Cl)cc3)ccc2O[C@H]1CN(C)Cc1ccc(C(F)(F)F)cc1 | -1.87% (inactive) |
| COc1ccc(S(=O)(=O)Nc2ccc3c(c2)C(=O)N([C@H](C)CO)C[C@@H](C)[C@H](CN(C)Cc2ccccc2)O3)cc1 | 13.7% (inactive) |
| CCCC#Cc1ccc2c(c1)O[C@H](CN(C)C(=O)C1CCCCC1)[C@H](C)CN([C@H](C)CO)S2(=O)=O | 68.4% (inactive) |
| N#Cc1ccc(-c2ccc3c(c2)[C@H]2[C@H](CCN2Cc2ccc4c(c2)OCO4)[C@@H](CO)N3)cc1 | 79.2% (inactive) |

| Structure (SMILES) | inhibition |
| --- | --- |
| C[C@@H]1CN([C@@H](C)CO)C(=O)CCCn2nncc2CO[C@@H]1CN(C)Cc1ccccc1 | -1.5% (inactive) |
| Cc1ccc(S(=O)(=O)N2C[C@H](O)COC[C@@H]3O[C@H](CC(=O)N[C@H]4CCN(Cc5ccccc5)C4)CC[C@H]32)cc1 | 51.3% (inactive) |
| C[C@H](CO)N1C[C@H](C)[C@@H](CN(C)C(=O)C2CC2)Oc2ncc(-c3cccc(C#N)c3)cc2C1=O | 68.3% (inactive) |
| O=C(Nc1cccc(F)c1)N1CCCCN2[C@H](CO)[C@H](c3ccc(C#CC4CC4)cc3)[C@@H]2C1 | 122% (active) |
| CCN(C[C@@H]1[C@@H](c2ccccc2)[C@H](CO)N1C(C)=O)C(=O)NC(C)C | 7.85% (inactive) |
| CC(=O)N1[C@H](CO)[C@H]2c3ccccc3N(C(=O)c3ccc(F)cc3)C[C@H]21 | 14.7% (inactive) |
| C[C@@H]1CCCCO[C@H](CN(C)S(=O)(=O)c2cccs2)[C@H](C)CN([C@H](C)CO)C(=O)c2cc(NC(=O)c3ccccc3)ccc2O1 | 88.6% (inactive) |
| COc1ccc(NC(=O)Nc2ccc3c(c2)C(=O)N([C@H](C)CO)C[C@H](C)[C@@H](CN(C)C(=O)Nc2ccc(OC)cc2)OCCCC[C@H](C)O3)cc1 | -4.89% (inactive) |
| CN1C(=O)c2cc(NC(=O)Nc3ccccc3Cl)ccc2OC[C@H]2O[C@@H](CC(=O)O)CC[C@H]21 | 15.3% (inactive) |
| C[C@H]1CN([C@@H](C)CO)S(=O)(=O)c2ccc(C#CC3CCCC3)cc2O[C@H]1CN(C)C(=O)Cc1ccncc1 | 118% (active) |
| O=C([C@H]1N[C@H]2c3ccc(-c4ccccc4)c(=O)n3C[C@H]2[C@@H]1CO)N1CCOCC1 | -8.75% (inactive) |
| O=C(Cc1ccccn1)NCC[C@H]1CC[C@@H](NS(=O)(=O)c2ccc(F)cc2)[C@H](CO)O1 | 13.9% (inactive) |
| COc1ccc(NC(=O)Nc2ccc3c(c2)C(=O)N([C@H](C)CO)C[C@@H](C)[C@H](CN(C)C(=O)Nc2ccc(C(F)(F)F)cc2)OCCCC[C@@H](C)O3)cc1 | 121% (inactive) |
| C/C=C/c1ccc([C@H]2[C@@H](CO)N3CCCCN(C(=O)c4ccc(F)cc4)C[C@@H]23)cc1 | 90.9% (inactive) |
| CNC[C@@H]1OCCCC[C@H](C)Oc2ccc(NC(=O)Nc3ccccc3)cc2C(=O)N([C@H](C)CO)C[C@H]1C | 28.6% (inactive) |
| C[C@H](CO)N1C[C@H](C)[C@@H](CN(C)Cc2cccnc2)Oc2ncc(/C=C/c3ccccc3)cc2C1=O | 12.8% (inactive) |
| C[C@@H]1CN([C@@H](C)CO)S(=O)(=O)c2ccc(C#Cc3ccc(F)cc3)cc2O[C@@H]1CN(C)CC1CC1 | 11.3% (inactive) |
| O=S(=O)(Cc1ccccc1)N1CCCCN2[C@H](CO)[C@@H](c3ccc(-c4cncnc4)cc3)[C@H]2C1 | 91% (inactive) |
| O=C(Nc1ccccc1)N1C[C@H]2[C@@H](c3ccccc31)[C@@H](CO)N2Cc1cocn1 | 65% (inactive) |
| CC(C)(C)[S@@](=O)N1Cc2cc(C(=O)NCc3ccc4c(c3)OCO4)nc(-c3cccc(-c4ccccc4)c3)c2[C@H]1CCO | 99.7% (active) |
| CCC(=O)N(C)C[C@@H]1Oc2cc(C#CCN(C)C)ccc2S(=O)(=O)N([C@H](C)CO)C[C@H]1C | 101% (active) |

| Structure (SMILES) | inhibition |
| --- | --- |
| CCCC#Cc1cnc2c(c1)C(=O)N([C@H](C)CO)C[C@H](C)[C@@H](CN(C)Cc1ccccc1)O2 | 18.3% (inactive) |
| Cc1ccc(S(=O)(=O)Nc2ccc3c(c2)C(=O)N([C@@H](C)CO)C[C@H](C)[C@@H](CN(C)C(=O)Nc2ccc(F)cc2)OCCCC[C@H](C)O3)cc1 | 92.5% (inactive) |
| COc1ccccc1-c1ccc2n(c1=O)C[C@H]1[C@H](CO)[C@@H](C(=O)N[C@@H](C)c3ccccc3)[C@@H]2N1C | 18.4% (inactive) |
| CCC(=O)Nc1ccc2c(c1)C(=O)N(C)[C@@H]1CC[C@@H](CC(=O)NCc3ccccc3Cl)O[C@H]1CO2 | 5.11% (inactive) |
| Cc1ccccc1-c1ccc([C@H]2[C@H]3CN(S(=O)(=O)c4ccc(F)cc4)CCCCN3[C@H]2CO)cc1 | 111% (active) |
| CC(C)C#Cc1ccc([C@@H]2[C@@H](CO)N3CCCCN(C(=O)c4ccc5c(c4)OCO5)C[C@H]23)cc1 | 67.5% (inactive) |
| CC(C)NC(=O)Nc1ccc2c(c1)C(=O)N(C)[C@@H]1CC[C@H](CC(=O)NCC3CCCCC3)O[C@@H]1CO2 | -5.5% (inactive) |
| CC(=O)N(C)C[C@@H]1Oc2cc(-c3cccc(F)c3)ccc2S(=O)(=O)N([C@H](C)CO)C[C@H]1C | 31.3% (inactive) |
| COc1ccc(S(=O)(=O)Nc2ccc3c(c2)C(=O)N(C)C[C@@H](OC)[C@H](C)CN(C(=O)NC(C)C)[C@H](C)CO3)cc1 | -70.7% (inactive) |
| C[C@H](CO)N1C[C@H](C)[C@@H](CN(C)C(=O)Nc2ccnc(N3CCOCC3)c2)OCc2ccccc2-c2ccccc2C1=O | 113% (active) |
| COc1ccc(S(=O)(=O)Nc2ccc3c(c2)CC(=O)N([C@H](C)CO)C[C@@H](C)[C@H](CN(C)S(=O)(=O)c2c(C)noc2C)O3)cc1 | -5.62% (inactive) |
| C[C@@H]1CCCCO[C@H](CN(C)S(C)(=O)=O)[C@@H](C)CN([C@@H](C)CO)C(=O)c2cc(NC(=O)CCC(F)(F)F)ccc2O1 | 31.3% (inactive) |
| CNC(=O)C[C@H]1CC[C@H]2[C@H](COc3ccc(NC(=O)Nc4cccc(C)c4)cc3C(=O)N2C)O1 | 12.8% (inactive) |
| CO[C@@H]1CN(C)C(=O)c2cc(NC(=O)C3CC3)ccc2OC[C@@H](C)N(C(=O)NC(C)C)C[C@@H]1C | 72% (inactive) |
| C[C@@H]1CN([C@H](C)CO)S(=O)(=O)c2ccc(/C=C/c3ccccc3)cc2O[C@@H]1CN(C)Cc1ccccc1 | 81.9% (inactive) |
| COc1ccc(CN(C)C[C@@H]2OCCCC[C@H](C)Oc3ccc(NC(=O)c4ccccc4)cc3C(=O)N([C@H](C)CO)C[C@H]2C)cc1 | 76.8% (inactive) |
| COc1ccccc1-c1ccc([C@@H]2[C@@H](CO)N3CCCCN(C(=O)c4ccncc4)C[C@@H]23)cc1 | 52.8% (inactive) |
| COc1ccc(S(=O)(=O)N(C)C[C@H]2OCCCC[C@H](C)Oc3ccc(NS(=O)(=O)c4ccc(F)cc4)cc3C(=O)N([C@@H](C)CO)C[C@@H]2C)cc1 | 108% (active) |
| C[C@@H]1CN([C@H](C)CO)C(=O)c2cc(NC(=O)Nc3ccccc3)ccc2O[C@@H]1CN(C)Cc1ccc(Cl)c(Cl)c1 | -114% (inactive) |
